{
  "source": "PubChem BioAssay (NCATS)",
  "note": "Records with an inconclusive call do not appear. Unmarked numbers belong to inactive results. Activity calls are given as the source filed them. Calls come from the whole dose curve; as a rule, active = well fitted cell-killing curve with a large enough effect; inconclusive = small, poorly fitted or top-dose-only effect, or effect the other way; inactive = flat fitted curve, though single readings scatter. % is set by controls: 0 for no effect and ±100 for the full control effect; potency is the fitted concentration of half-maximal effect.",
  "data": [
    {"assay": "qHTS for Inhibitors of ATXN expression: Validation of Cytotoxic Assay (AID 588349)", "conditions": "cytotoxicity counter-screen for ATXN expression inhibitors, cell viability; series mostly up to 57.1 µM; activity change, negative = cytotoxicity: at the top concentration", "from_the_text": "Spinocerebellar ataxia type 2 (SCA2) is a multisystem neurodegenerative disease caused by a dominantly-acting mutation leading to expansion of a polyQ domain in the ataxin-2 protein (ATXN2). SCA2 patients develop progressive ataxia and later lose function in other neuronal systems. Prominent parkinsonian signs develop in some patients. Similar to many neurodegenerative disorders, no symptomatic or disease-modifying treatments are known.\nThe primary objective of project is to identify compounds inhibiting ATXN2 expression and to test them for efficacy in SCA2 mouse models. To this end, in a collaboration between Dr. Daniel Scoles and scientists at NCGC, a cell-based assay adapted to high-throughput screening has been developed to screen the NIH Molecular Libraries Small Molecule Repository (MLSMR). Confirmed qHTS active compounds will be tested for toxicity against the human neuron-like SH-SY5Y cell line. This line is the parental cell type used to generate the transgenic line used in the primary assay, and so should provide an isogenic control to test the inherent toxicity of qHTS actives.\nNIH Chemical Genomics Center [NCGC]\nNIH Molecular Libraries Probe Centers Network [MLPCN]\nAssay Submitter (PI): Stefan Pulst and Daniel Scoles, University of Utah\n[…] cultured cells will be dosed with titrated compounds and incubated for 72 hr at 37 degrees C. Toxicity will be assessed using the CellTiter Glo kit (Promega), which uses intracellular ATP concentration as a viability marker.", "units": {"activity change, negative = cytotoxicity": "%"}, "values": [
      {"molecule": "CCOC(=O)C1=C[C@]2(CC)CCCN3CCc4c(n1c1ccccc41)[C@@H]32", "activity change, negative = cytotoxicity": -23.3},
      {"molecule": "O=C1CCC(N2C(=O)c3ccccc3C2=O)C(=O)N1", "note": "(stereo not given)", "activity change, negative = cytotoxicity": -9.12},
      {"molecule": "NCCCC(N)(C(=O)O)C(F)F", "note": "(stereo not given)", "activity change, negative = cytotoxicity": -6.02},
      {"molecule": "CCCCNc1cc(C(=O)O)cc(S(N)(=O)=O)c1Oc1ccccc1", "activity change, negative = cytotoxicity": -19.7},
      {"molecule": "CCn1cc(C(=O)O)c(=O)c2cc(F)c(N3CCNC(C)C3)c(F)c21", "note": "(stereo not given)", "activity change, negative = cytotoxicity": -7.19},
      {"molecule": "C[C@]12CCC(=O)C=C1CC[C@@H]1[C@@H]2[C@@H](O)C[C@@]2(C)[C@H]1CC[C@]2(O)C(=O)CO", "activity change, negative = cytotoxicity": -6.59},
      {"molecule": "OC(CN1CCC(Cc2ccc(F)cc2)CC1)c1ccc(Cl)cc1", "note": "(stereo not given)", "activity change, negative = cytotoxicity": -2.13},
      {"molecule": "c1ccc([C@H]2CN3CCSC3=N2)cc1", "activity change, negative = cytotoxicity": -10.3},
      {"molecule": "O=c1n(CCCN2CCN(c3cccc(Cl)c3)CC2)nc2ccccn12", "activity change, negative = cytotoxicity": -8.37},
      {"molecule": "C1COC(NC(C2CC2)C2CC2)=N1", "activity change, negative = cytotoxicity": 1.34},
      {"molecule": "Nc1ncnc2nc(-c3ccc(N4CCOCC4)nc3)cc(-c3cccc(Br)c3)c12", "activity change, negative = cytotoxicity": 7.47},
      {"molecule": "NS(=O)(=O)c1cc2c(cc1Cl)NC=NS2(=O)=O", "activity change, negative = cytotoxicity": -7.1},
      {"molecule": "Clc1cccc(Cl)c1NC1=NCCN1", "activity change, negative = cytotoxicity": -14.3},
      {"molecule": "Cc1[nH]c(=O)c(C#N)cc1-c1ccncc1", "activity change, negative = cytotoxicity": -2.64},
      {"molecule": "Cc1cccc(-c2[nH]c(C(C)(C)C)nc2-c2ccc3nccnc3c2)n1", "activity change, negative = cytotoxicity": -26.8},
      {"molecule": "CC(=O)Oc1ccccc1C(=O)O", "activity change, negative = cytotoxicity": -3.94},
      {"molecule": "NC[C@H](O)c1ccc(O)c(O)c1", "activity change, negative = cytotoxicity": -17.8},
      {"molecule": "Cc1ccccc1C(OCCN(C)C)c1ccccc1", "note": "(stereo not given)", "activity change, negative = cytotoxicity": -12.9},
      {"molecule": "O=c1[nH]cnc2[nH]ncc12", "activity change, negative = cytotoxicity": -6.8},
      {"molecule": "Cn1cnc([N+](=O)[O-])c1Sc1ncnc2nc[nH]c12", "activity change, negative = cytotoxicity": -29.3},
      {"molecule": "O=C1CCc2cc(OCCCCc3nnnn3C3CCCCC3)ccc2N1", "activity change, negative = cytotoxicity": -13.1},
      {"molecule": "NNCCc1ccccc1", "activity change, negative = cytotoxicity": -1.49},
      {"molecule": "Cc1oncc1C(=O)Nc1ccc(C(F)(F)F)cc1", "activity change, negative = cytotoxicity": -11.7},
      {"molecule": "Oc1ccc(C2CNCCc3c2cc(O)c(O)c3Cl)cc1", "note": "(stereo not given)", "activity change, negative = cytotoxicity": -18.4},
      {"molecule": "Nc1ccc(S(=O)(=O)Nc2ccnn2-c2ccccc2)cc1", "activity change, negative = cytotoxicity": -8.96},
      {"molecule": "N[C@@H]1CONC1=O", "activity change, negative = cytotoxicity": -7.81},
      {"molecule": "Cc1cnc(NC(=O)C2=C(O)c3ccccc3S(=O)(=O)N2C)s1", "activity change, negative = cytotoxicity": -12.3},
      {"molecule": "O=C(O)COCCN1CCN(C(c2ccccc2)c2ccc(Cl)cc2)CC1", "note": "(stereo not given)", "activity change, negative = cytotoxicity": -14.3},
      {"molecule": "O=C(Nc1nc2ccccc2n1CCN1CCOCC1)c1cccc([N+](=O)[O-])c1", "activity change, negative = cytotoxicity": 0.845},
      {"molecule": "CC(C)NCC(O)COc1ccc(COCCOC(C)C)cc1", "note": "(stereo not given)", "activity change, negative = cytotoxicity": -9.86},
      {"molecule": "CC(C[N+](C)(C)C)OC(N)=O", "note": "(stereo not given)", "activity change, negative = cytotoxicity": -4.42},
      {"molecule": "O=NN(CCCl)C(=O)NCCCl", "activity change, negative = cytotoxicity": -5.77},
      {"molecule": "CCC(C)N(C)C(=O)c1cc2ccccc2c(-c2ccccc2Cl)n1", "note": "(stereo not given)", "activity change, negative = cytotoxicity": -11.8},
      {"molecule": "CNC[C@H](O)c1cccc(O)c1", "activity change, negative = cytotoxicity": -2.25},
      {"molecule": "CCCC(CCC)C(=O)O", "activity change, negative = cytotoxicity": -2.56},
      {"molecule": "CN1CCN(CCCN2c3ccccc3Sc3ccc(C(F)(F)F)cc32)CC1", "Potency": "28.2 µM (active)"},
      {"molecule": "NC(N)=NC(=O)c1nc(Cl)c(N)nc1N", "activity change, negative = cytotoxicity": -10.5},
      {"molecule": "N=c1nc(N2CCCCC2)cc(N)n1O", "activity change, negative = cytotoxicity": -6.76},
      {"molecule": "CC(C)(Sc1ccc(CCN(CCCCC2CCCCC2)C(=O)NC2CCCCC2)cc1)C(=O)O", "activity change, negative = cytotoxicity": -9.58},
      {"molecule": "Nc1nc2ccc(OC(F)(F)F)cc2s1", "activity change, negative = cytotoxicity": -17.4}
    ]}
  ]
}
